A selection: hits, their analogues and other compounds. The true share with any hit is near 9.3%.
Rab9 prom act – activators of Rab9 promoter; Huh7 Rab9 promoter-luciferase reporter, luminescence, 24 h; Potency, µM (titrated, usually from 9.22 µM), for the others: at the highest dose activation, negative = inhibition, most hits filed as activators; actives 2.8% (n = 320,000); also: % of control where 0% means no effect; nearly all actives have a fitted effect of over 60% in size
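Luciferase signal after 10 min detection reagent at ambient indicates Rab9 promoter upregulation; stably transfected Huh7 cells were treated 24 h with compound in DMSO at 37 °C, 5% CO2.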
ELG1 genotox – genotoxicity induction in ELG1-luciferase HEK293T cells; HEK293T ELG1-luciferase reporter, luminescence, 16 h; Potency, µM (top dose mostly 46 µM), for the others: at the highest dose activity change, positive = activation, hits mostly activators; actives 1.3% (n = 330,000); AID 504466; also: % of control where 0% means no effect; nearly all actives have a fitted effect of over 60% in size
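16 hr compound incubation (37 °C, 5% CO2) of HEK293T cells carrying luciferase-tagged ELG1; luciferase then measured by ONE-Glo luminescence after 30 min at RT.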
ELG1 DNA repair – ELG1-dependent DNA repair inhibition. HEK293T ELG1-luciferase reporter, luminescence, 16 h; DNA damage induced by 5-fluorouridine. Potency, µM (doses to about 46.1 µM), for inactives: top-dose activity change, negative = inhibition, hits mostly inhibitors. actives 2.3% (n = 330,000); also: % is scaled to controls: 0 for no effect and ±100 for the full control effect; nearly all actives have a fitted effect of over 55% in size
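Cells (2,000 per well) received 5-fluorouridine plus test compound or DMSO and were incubated 16 hr at 37 °C, 5% CO2. Luciferase activity was read by luminescence 30 min after ONE-Glo addition; signal suppression marked inhibition of damage-induced ELG1 function.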
FLuc modulator – inhibits or activates purified firefly luciferase, miR-21 counter-screen; P08659; purified FLuc, Km substrates, luminescence inhibition; Potency, µM (series often up to 57.5 µM), inactives show at the highest dose activity change, negative = inhibition, most hits filed as inhibitors; actives 6.9% (n = 360,000);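 also: plate controls were vehicle for no effect and reference inhibitor for full effect; nearly all actives have a fitted effect of over 55% in size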
Target sequence (P08659 whole entry, looked up): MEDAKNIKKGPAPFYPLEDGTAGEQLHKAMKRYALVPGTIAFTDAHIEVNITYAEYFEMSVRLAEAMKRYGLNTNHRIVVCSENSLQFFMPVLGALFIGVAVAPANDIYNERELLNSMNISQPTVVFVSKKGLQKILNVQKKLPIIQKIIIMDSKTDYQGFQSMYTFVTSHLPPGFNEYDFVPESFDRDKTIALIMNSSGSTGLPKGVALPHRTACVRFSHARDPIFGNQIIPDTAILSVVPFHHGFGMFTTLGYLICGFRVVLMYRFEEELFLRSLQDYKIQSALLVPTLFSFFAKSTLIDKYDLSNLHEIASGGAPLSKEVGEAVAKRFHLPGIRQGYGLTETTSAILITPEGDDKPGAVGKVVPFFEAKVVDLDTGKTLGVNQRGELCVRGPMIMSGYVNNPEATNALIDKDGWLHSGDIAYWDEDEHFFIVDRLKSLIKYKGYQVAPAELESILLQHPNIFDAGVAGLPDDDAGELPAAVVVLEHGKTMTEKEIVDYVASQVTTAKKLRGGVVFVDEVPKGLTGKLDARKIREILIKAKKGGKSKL
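Purified P. pyralis luciferase (10nM final) with 10uM D-luciferin and 10uM ATP (Km levels) in 50mM Tris acetate pH 7.5, 10mM Mg acetate, 0.01% Tween-20, 0.05% BSA; qHTS 6-point titration, ~60 µM downward; luminescence read.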
NPC1 prom act – activates the NPC1 promoter | actives 2.4% (n = 320,000) | Huh7 NPC1 promoter luciferase reporter, 24 h | Potency, µM (top dose mostly 9.22 µM), for inactives: top-dose activation, most hits filed as activators; also: % of control where 0% means no effect; nearly all actives have a fitted effect of over 60% in size
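Luciferase expression driven by the NPC1 promoter was measured in stably transfected Huh7 cells after a 24 h compound incubation, using a luciferase reagent and a luminescence read.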
SMN2 splice up – SMN2 splice variant enhancement; actives 2.8% (n = 210,000); HEK293 SMN2-luciferase splicing reporter, luminescence, 30-36 h; Potency, µM (doses to about 46.1 µM), inactives show top-dose activity change, positive = activation, usual class: activators; AID 1458; also: % of control where 0% means no effect; nearly all actives have a fitted effect of over 55% in size
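qHTS luciferase splicing reporter: luminescence rises when SMN2 exon 7 is included in transfected HEK293 cells. Compound exposure lasted 30-36 h at 37C, with 4.5 mM final sodium butyrate as control, followed by a ONE-Glo read.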
The depositor's hits bear a star; u = inconclusive; x = not tested or not shown; [ ] = remark or other dose. Calls follow the shape of the dose curve; as a rule, active = well fitted curve in the direction sought with a large enough effect; inconclusive = small, poorly fitted or top-dose-only effect, or another doubt; inactive = no such curve, though single readings can be large; an effect the other way counts as inactive or inconclusive. Potency is read from the fitted curve at half-maximal effect.

SMILES	Rab9 prom act	ELG1 genotox	ELG1 DNA repair	FLuc modulator	NPC1 prom act	SMN2 splice up
COc1ccc(/C=C(/NC(=O)c2ccccc2)C(=O)N2CCC(C)CC2)cc1	-1%	8%	6%	-1%	-3%	x
C1=C(CCNc2ncnc3c2[nH]c2ccccc23)CCCC1	-33%	6%	18%	19µM*	-28%	-43%
S=C(c1ccc(-c2ccccc2Cl)o1)N1CCCCC1	3.5µM*	u	u	5.4µM*	2.8µM*	13µM*
Cc1cc(=O)[nH]c(SCC(=O)Nc2cc(S(=O)(=O)N(C)C)ccc2Cl)n1	0%	-7%	-3%	u	-20%	0%
Cc1ccc(NC(=S)Nc2ccc3nc(-c4ccccn4)c(-c4ccccn4)nc3c2)cc1C	0%	1%	-12%	u	4%	-2%
CC(C)NC(=O)COc1ccccc1C#N	1%	8%	-11%	-1%	-9%	-9%
Cc1cc(C)n(-c2nc(NCC3CCCO3)c3c4c(sc3n2)COC(C)(C)C4)n1 (centres undefined)	14%	-12%	18µM*	u	2%	6%
COc1ccc(CNC(=O)COC(=O)C2CC3C=CC2C3)cc1 (centres undefined)	3%	0%	6%	0%	0%	22%
Cc1cc(C)nc(NC(=O)CSc2nc3cc(Cl)ccc3s2)n1	0%	1%	u	u	0%	23%
CCOc1ccccc1NC(=O)c1c(NC(=O)COc2ccc(Cl)cc2)sc2c1CCCCC2	x	x	x	-7%	x	-8%
Cc1ccc(NC2=CC(=O)CC(C)(C)C2)cc1Cl	-3%	-5%	-12%	3%	2%	x
Cc1cc2nc(N3CCN(C(=O)c4ccco4)CC3)sc2cc1C	0.79µM*	19%	u	6µM*	2.5µM*	x
Cn1c(=O)c2c(SCc3cccnc3)nc(CC(C)(C)C)nc2n(C)c1=O	-10%	-6%	u	-2%	2%	-7%
N#Cc1c(C#N)c(-c2ccccc2)n(-c2ccc(C(=O)O)cc2)c1N	2%	0%	2%	1%	0%	-13%
O=C(/C=C/c1ccccc1Cl)c1ccc(O)cc1	1%[1.84 µM]	13%	u	9.5µM*	-4%	x
Cc1ccc(NC(=O)CN2CCCCCC2)c(Br)c1	4µM*	u	u	12µM*	4µM*	11%
CCOc1ccc(N=C(/C(C(=O)C(=O)N2CCOCC2)=C(/O)c2ccccc2)c2ccccc2)cc1	u	u	u	u	4µM*	x
COc1ccc(OCCN2C(=O)c3ccccc3C2=O)c([N+](=O)[O-])c1	u	u	u	27µM*	28%	x
O=C(NNc1ccc([N+](=O)[O-])cc1)Nc1ccccc1	0%	3%	0%	21µM*	3%	x
O=C(CSc1ncnc2nc[nH]c12)Nc1ccccc1C(F)(F)F	4%	1%	11%	1%	1%	-9%
COc1ccc(Nc2nc3ccccc3c3nnc(C)n23)cc1Cl	x	x	x	24µM*	x	0%
CC(=O)N(c1ccccc1C)C1CCCC1	-2%	2%	4%	2%	0%	-6%
CNc1cccc2c1C(=O)c1ccccc1C2=O	u	u	u	9.5µM*	28%	u
Fc1ccc(-c2cc3nc(-c4ccccc4)cc(N4CCN(CCN5CCOCC5)CC4)n3n2)cc1	-12%	-16%	u	2%	-1%	-7%
COC(=O)c1c(N2C(=O)[C@H]3[C@@H](C2=O)[C@]2(C(=O)Nc4c(C)cc(C)cc42)N2CCC[C@@H]32)sc(C)c1C	2%	-10%	-25%	0%	-8%	-1%
SMILES	Rab9 prom act	ELG1 genotox	ELG1 DNA repair	FLuc modulator	NPC1 prom act	SMN2 splice up
C/C(=N/N=C(\C)c1ccccc1O)c1ccccc1O	15%	u	u	u	u	x
CCCCc1ccc(NC(=O)OC)cc1	15%	8%	u	17µM*	13%	-13%
COc1ccc(NC(=O)COC(=O)CCCOc2ccc(Cl)cc2Cl)cc1Cl	2%	8%	u	15µM*	-3%	8%
COc1ccc(C2=NN3C(=O)c4c(ccc(OC)c4OC)C3C2)cc1 (centres undefined)	-1%	-1%	15%	17µM*	1%	-17%
CCCCC(=O)N/N=C/c1ccc(-c2ccc([N+](=O)[O-])cc2)o1	-5%	-2%	6%	1%	1%	x
COc1cc2c(cc1OC)CN(Cc1cccs1)CC2	-4%	-1%	1%	-2%	-2%	1%
Cc1nc(Nc2nc3ccccc3o2)nc(C)c1C	u	u	u	8.5µM*	1µM*	5.6µM*
Cc1noc(C)c1COC(=O)c1ccccc1NC(=O)Cc1ccccc1	1%	5%	u	0%	0%	8%
O=C1Nc2ccccc2C1=Nc1ccc(Br)cc1	9%	5%	-1%	0%	-3%	x
COc1ccc(S(=O)(=O)NNC(=O)C2CC(c3cccnc3)=NO2)cc1 (centres undefined)	-3%	3%	2%	-2%	0%	8%
CCOc1ccc(NC(=NCc2ccc3c(c2)OCO3)SC2CC(=O)N(c3ccccc3)C2=O)cc1 (centres undefined)	2%	5%	4%	10%	-4%	19%
COCCNC(=O)c1onc(CCl)c1C(=O)OC	0%	2%	6%	-2%	-1%	9%
Cn1c(=O)n(C)c2cc(NS(=O)(=O)c3ccc(Cl)s3)ccc21	1%	u	u	-2%	-3%	-16%
COc1cc(-c2nc(-c3ccc4c(c3)-c3ccccc3S4(=O)=O)c(-c3ccccc3)[nH]2)cc(OC)c1OC	5%	-9%	2.6µM*	4.8µM*	0%	29%
CN1CCN(C(=S)c2ccc(-c3cccc(Cl)c3Cl)o2)CC1	u	u	u	4.8µM*	u	x
O=C(CSc1cccc[n+]1[O-])Nc1cccc(S(=O)(=O)NC2=NCCCCC2)c1	3%	3%	16%	-1%	-4%	14%
Cc1cc(C)nc(/N=C(\N)Nc2ccc(OCc3ccccc3)cc2)n1	-31%	-4%	-7%	5%	-17%	x
COc1ccc2[nH]c(=O)c(CN(CC3CCCO3)C(=O)Nc3ccc(F)cc3)cc2c1 (centres undefined)	-13%	-35%	7.3µM*	4%	-3%	-114%
COc1ccc(OC)c2nc(-c3ccc4c(c3)OCO4)ccc12	1.4µM*	4.6µM*	u	1.9µM*	1.4µM*	x
CCOc1cccc2cc(C(=O)NCc3ccc(F)cc3)c(=N)oc12	-2%	u	0%	15µM*	-3%	x
Cc1ccc(N2CCN(S(=O)(=O)c3ccc4c(c3)n(C)c(=O)c(=O)n4C)CC2C)cc1 (centres undefined)	-5%	9%	-9%	-1%	-8%	4%

Bioassay records (PubChem BioAssay)
